In PubChem BioAssay (Tox21):
Values joined by “and” are separate entries in the source; they are usually repeats but may differ in a detail not shown here. Identical values can stand only once. Inconclusive results are not listed. Active and inactive are the calls of the source. Unless noted, calls come from the whole dose curve; as a rule, active = well fitted curve in the direction sought with a large enough effect in the repeat runs; inconclusive = weak or mixed curves; inactive = flat fitted curve, though single readings scatter.

Experiments:
[1] = qHTS assay to test for compound auto fluorescence at 535 nm (green) in HEK293 cells (AID 720680)
[2] = qHTS assay to test for compound auto fluorescence at 535 nm (green) in HEK293 cell free culture (AID 720682)
Summary of the method: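 Cell-free medium (DMEM, 10% FBS) receives compound or DMSO by pintool. Plate read directly at Ex 485/Em 535 nm. Signal converted to fluorescein equivalency.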

[3] = qHTS assay to test for compound auto fluorescence at 590 nm (red) in HEK293 cell free culture (AID 720683)
Summary of the method: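 Cell-free wells of DMEM with 10% FBS received compound, and intrinsic fluorescence was read at excitation/emission 540/590 nm. Values expressed as equivalence to Rose Bengal sodium.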

[4] = qHTS assay to test for compound auto fluorescence at 590 nm (red) in HepG2 cell free culture (AID 720684)
Summary of the method: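 Rose Bengal sodium served as the reference for red signal. Test compounds were dispensed into serum-containing MEM (10% FBS) without cells, and plates were read at 540/590 nm.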

[5] = qHTS assay to test for compound auto fluorescence at 460 nm (blue) in HepG2 cell free culture (AID 720685)
Summary of the method: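 Cell-free plates of MEM plus 10% FBS received 23 nL compound or DMSO vehicle; blue-channel (405/460 nm) intensity scored against triamterene as reference fluorophore.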

[6] = qHTS assay to test for compound auto fluorescence at 535 nm (green) in HepG2 cell free culture (AID 720686)
[7] = qHTS assay to test for compound auto fluorescence at 460 nm (blue) in HepG2 cells (AID 720687)
Summary of the method: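 HepG2 cells in MEM with 10% FBS, attached overnight at 37 C, were exposed to compound or DMSO for 1 hr at 37 C, 5% CO2. Blue fluorescence was read at 405/460 nm, with triamterene as reference fluorophore.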

[8] = target: Glucocorticoid receptor (Homo sapiens) (UniProt P04150); assay: qHTS assay to identify small molecule antagonists of the glucocorticoid receptor (GR) signaling pathway (AID 720692; active = well fitted inhibition curve with a large enough effect in the signal ratio in the repeat runs, not every such curve was filed as active; the % refers to the signal ratio; note: potency is the fitted concentration of half-maximal effect)
Summary of the method: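 Tox21 10K library screened in concentration-response for blockade of dexamethasone (5 nM final)-induced GRE-bla reporter activity in HeLa cells; 18 h treatment, fluorescence read.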

[9] = target: Glucocorticoid receptor (Homo sapiens) (UniProt P04150); assay: qHTS assay to identify small molecule agonists of the glucocorticoid receptor (GR) signaling pathway (AID 720691; active = well fitted activation curve with a large enough effect in the signal ratio in the repeat runs, not every such curve was filed as active; the % refers to the signal ratio)
Summary of the method: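 Measures GR pathway activation through a GRE-beta-lactamase reporter stably integrated in HeLa cells, with 18 h compound treatment at 37 C and fluorescence detection using a FRET substrate.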

Measured: Potency

Chain of Glucocorticoid receptor (Homo sapiens) (P04150 whole entry, looked up): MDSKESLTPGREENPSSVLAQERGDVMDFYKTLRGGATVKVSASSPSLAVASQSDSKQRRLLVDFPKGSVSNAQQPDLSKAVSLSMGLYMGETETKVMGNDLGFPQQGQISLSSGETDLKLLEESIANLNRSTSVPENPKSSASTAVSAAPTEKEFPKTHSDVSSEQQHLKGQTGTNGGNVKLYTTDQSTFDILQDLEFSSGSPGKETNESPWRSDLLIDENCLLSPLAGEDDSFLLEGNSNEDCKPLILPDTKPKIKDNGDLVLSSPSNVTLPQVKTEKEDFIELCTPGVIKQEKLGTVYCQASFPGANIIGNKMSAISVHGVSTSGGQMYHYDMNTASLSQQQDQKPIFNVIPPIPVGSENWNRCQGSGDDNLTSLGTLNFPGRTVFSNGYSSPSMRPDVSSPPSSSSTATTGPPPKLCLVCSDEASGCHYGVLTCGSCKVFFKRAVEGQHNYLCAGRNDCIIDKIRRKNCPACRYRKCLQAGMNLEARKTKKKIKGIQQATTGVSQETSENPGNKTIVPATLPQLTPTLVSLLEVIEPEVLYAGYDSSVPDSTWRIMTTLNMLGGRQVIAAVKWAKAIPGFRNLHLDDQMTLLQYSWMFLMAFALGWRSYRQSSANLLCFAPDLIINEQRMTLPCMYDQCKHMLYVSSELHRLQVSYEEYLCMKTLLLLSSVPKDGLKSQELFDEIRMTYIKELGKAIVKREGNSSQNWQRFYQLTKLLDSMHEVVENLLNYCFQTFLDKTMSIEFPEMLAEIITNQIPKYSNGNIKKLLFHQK

O=C/C(Cl)=C(/Cl)C(=O)O
active: [8] 48.9 µM and 49 µM
not listed: [9]
inactive: all other assays above

ClC1=C(Cl)C2(Cl)C3C(Cl)C=CC3C1(Cl)C2(Cl)Cl (stereo not given)
not listed: [8] | [9]
inactive: all other assays above

CN(C)CCc1c[nH]c2ccc(O)cc12
not listed: [3] | [8]
inactive: all other assays above

CCOC(=O)OC1=C(c2cc(C)ccc2C)C(=O)NC12CCC(OC)CC2 (stereo not given)
not listed: [3] | [8] | [9]
inactive: all other assays above

O=C(Nc1ccc2[nH]ccc2c1)c1cc2cc(F)ccc2n1Cc1cccc(F)c1
not listed: [8] | [9]
inactive: all other assays above

Clc1ccc(C(Cl)(Cl)Cl)c(Cl)c1
not listed: [8] | [9]
inactive: all other assays above

CSCCCN=C=S
not listed: [8] | [9]
inactive: all other assays above

CC(Cc1ccc(C(C)(C)C)cc1)CN1C[C@@H](C)O[C@@H](C)C1 (stereo not given in full)
not listed: [9]
inactive: all other assays above

CC(C)[C@H](C(=O)OC(C#N)c1cccc(Oc2ccccc2)c1)c1ccc(OC(F)F)cc1 (stereo not given in full)
not listed: [8] | [9]
inactive: all other assays above

CCCCOCN(C(=O)CCl)c1c(CC)cccc1CC
active: [8] 21.9 µM
not listed: [9]
inactive: all other assays above

Nc1ccc(Cc2ccc(N)c(Cl)c2)cc1Cl
active: [8] 42.2 µM
inactive: all other assays above

Fc1cccc(Cl)c1CCl
not listed: [8] | [9]
inactive: all other assays above

C1CCC2CCCCC2C1 (stereo not given)
not listed: [8]
inactive: all other assays above

COc1cccc(C(=O)CCN[C@@H](C)[C@H](O)c2ccccc2)c1
not listed: [3] | [8] | [9]
inactive: all other assays above

N#CC(Cl)Cl
not listed: [8] | [9]
inactive: all other assays above

CC(=O)OC1(c2ccccc2)CCN(CCc2ccccc2)CC1
not listed: [8] | [9]
inactive: all other assays above

CC(c1ccc(O)cc1)c1ccc(O)cc1
not listed: [9]
inactive: all other assays above

Oc1ccc(C(=C(Cl)Cl)c2ccc(O)cc2)cc1
not listed: [8] | [9]
inactive: all other assays above

C[C@@H]1CC[C@@]2(OC1)O[C@H]1[C@@H](O)[C@H]3[C@@H]4CC[C@H]5C[C@@H](O[C@@H]6O[C@H](CO)[C@H](O[C@@H]7O[C@H](CO)[C@@H](O)[C@H](O[C@@H]8OC[C@@H](O)[C@H](O)[C@H]8O)[C@H]7O[C@@H]7O[C@H](CO)[C@@H](O)[C@H](O[C@@H]8O[C@H](CO)[C@@H](O)[C@H](O)[C@H]8O)[C@H]7O)[C@H](O)[C@H]6O)[C@H](O)C[C@]5(C)[C@H]4CC[C@]3(C)[C@H]1[C@@H]2C
not listed: [3] | [8] | [9]
inactive: all other assays above

CC1(C)CN=C(NN=C(/C=C/c2ccc(C(F)(F)F)cc2)/C=C/c2ccc(C(F)(F)F)cc2)NC1
not listed: [8] | [9]
inactive: all other assays above

C[C@]12Cc3nonc3C[C@@H]1CC[C@@H]1[C@@H]2CC[C@@]2(C)[C@H]1CC[C@]2(C)O
active: [8] 7.56 µM
not listed: [9]
inactive: all other assays above

Oc1cc(Cl)c(Cl)c(Cl)c1
not listed: [8]
inactive: all other assays above

ClC1=C(Cl)[C@]2(Cl)[C@@H]3[C@@H]4C[C@@H]([C@H]5O[C@@H]45)[C@@H]3[C@@]1(Cl)C2(Cl)Cl
active: [8] 36.7 µM
not listed: [3]
inactive: all other assays above

COc1cc(N)c(Cl)cc1C(=O)NC1CN2CCC1CC2 (stereo not given)
inactive: all assays above

CC(=O)C(Cl)(Cl)Cl
not listed: [8] | [9]
inactive: all other assays above

O=C1NCN(c2ccccc2)C12CCN(CC1COc3ccccc3O1)CC2 (stereo not given)
not listed: [8] | [9]
inactive: all other assays above

CC(C)CCCCCOC(=O)c1ccccc1C(=O)OCCCCCC(C)C
not listed: [9]
inactive: all other assays above

[Cd+2].[Cl-].[Cl-]
not listed: [8] | [9]
inactive: all other assays above

CC[C@H](C)[C@H]1O[C@]2(C=C[C@@H]1C)C[C@@H]1C[C@@H](C/C=C(\C)[C@@H](O[C@H]3C[C@H](OC)[C@@H](O[C@H]4C[C@H](OC)[C@@H](O)[C@H](C)O4)[C@H](C)O3)[C@@H](C)/C=C/C=C3\CO[C@@H]4[C@H](O)C(C)=C[C@@H](C(=O)O1)[C@]34O)O2
active: [8] 23.9 µM
not listed: [3] | [9]
inactive: all other assays above

N#CNC#N
not listed: [3]
inactive: all other assays above

Clc1ccc(C(c2ccccc2Cl)C(Cl)(Cl)Cl)cc1 (stereo not given)
active: [8] 22 µM and 20.3 µM
not listed: [9]
inactive: all other assays above

Nc1ccccc1C(=O)OC/C=C/c1ccccc1
inactive: all assays above

ClCc1ccc(Cl)cc1Cl
inactive: all assays above

CN(C)C1CSSSC1
not listed: [8]
inactive: all other assays above
